Each structure is given as a SMILES string. The campaign covered roughly 1,500 compounds. About 460 (31%) were called active. Not shown: some 1% with an inconclusive outcome. These entries were drawn from the full list. Potency and affinity values are given separately. A number with no mark means an inactive call.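 Rule for the calls: active = curve reaches 40% activation over neutral controls at an AC40 no higher than the top valid tested concentration; inconclusive = no clear call, values can overlap the other calls; inactive = signal moving opposite to the expected increase, and the rest.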

This assay in a line: activators of glucose-dependent insulin secretion, dose response, cell-based, INS-1E, Gaussia luciferase, luminescence, cherry-pick, set 2 (AID 977607).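 Note: 0% = median of the plate neutral control wells.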 Conditions: INS-1E GLuc insulin secretion reporter, 2-3 h, stronger effect = higher value; at 35 µM, 100% = signal doubled over neutral wells unless noted.
`Cc1cc(C)nc(NC(N)=NCCc2c[nH]c3ccccc23)n1`: the max activation was -23.4% [at 0.046 µM, 100% = signal doubled over neutral wells].

For the molecule `COc1cc(C(F)(F)F)c(C(=O)NCc2cccc(Cl)c2)cn1`, the max activation is -11.8%.

On to `CCN(CC)CCCN=C1N[C@@H](c2ccccc2)C(C(=O)OC)=C(C)N1CC`, for which the max activation was -23.5% [at 3.8 µM, 100% = signal doubled over neutral wells].

As to `COC(=O)C1=C(C)N(Cc2ccc(C(F)(F)F)cc2)C(=NCC2CC2)NC1c1ccccc1` (stereo not given), the max activation is -21% [at 3.8 µM, 100% = signal doubled over neutral wells].

Take `CCCCN(Cc1nc2ccccc2c(=O)[nH]1)C(=O)c1nn(C)c(=O)c2ccccc12`: the max activation is -30.4% [at 0.0016 µM, 100% = signal doubled over neutral wells].

Turning to `Clc1cc(NC2CCCCC2)ncn1`, the max activation is -22.5% [at 11 µM, 100% = signal doubled over neutral wells].

For the molecule `CC(C)c1cc(C(C)C)n2nc(N)nc2n1`, the max activation is 24.3%.

Regarding `COCCOC(=O)C1=C(C)NC(=O)N(C(C)=O)C1c1ccc(Cl)cc1` (stereo not given), the max activation was -26.3% [at 3.8 µM, 100% = signal doubled over neutral wells].

As for `NC1=NC(=O)C(Cc2ccc(F)cc2)S1` (stereo not given), the max activation is -13% [at 0.015 µM, 100% = signal doubled over neutral wells].

As to `O=C(c1ccccc1F)N1CCCC(N2CCN(Cc3ccc4c(c3)OCO4)CC2)C1` (stereo not given), the max activation was -12.4% [at 0.0016 µM, 100% = signal doubled over neutral wells].

On to `CCCNC(=O)C1(C)CCN(C(=O)c2cccc(C(F)(F)F)c2)C1` (stereo not given), for which the max activation was -15.8% [at 0.135 µM, 100% = signal doubled over neutral wells].

On to `CCCCc1nnc2c(N(C)S(=O)(=O)c3ccccc3)nc3ccccc3n12`, for which the max activation is -17.8% [at 0.015 µM, 100% = signal doubled over neutral wells].

On to `Cc1cccc(N2CCN(C(=O)c3cccn4c(=O)c5c(C)c(C)sc5nc34)CC2)c1C`, for which the max activation was -13.3% [at 0.046 µM, 100% = signal doubled over neutral wells].

In the case of `COC(=O)C1CCN(c2cc(Cl)nc(N)n2)CC1`, the max activation was 30.9%.

Consider `NC(=O)c1cc2cc(Cl)ccc2o/c1=N/NC(=O)c1cccs1`, for which the max activation was -12.9% [at 0.135 µM, 100% = signal doubled over neutral wells].

With `N#CCCN(Cc1ccccc1)C(=O)c1cccs1`, the max activation was -20.9% [at 11 µM, 100% = signal doubled over neutral wells].

In the case of `CCOC(=O)c1cc(CC)sc1NC(=O)COC(=O)c1cnccn1`, the max activation is -18.2% [at 0.005 µM, 100% = signal doubled over neutral wells].

In the case of `CCOc1ncccc1C(=O)NCc1cccc(OC)c1`, the max activation was -19.1% [at 0.0016 µM, 100% = signal doubled over neutral wells].

Turning to `COc1cccc(CNC(=O)c2cccnc2Sc2ccccc2)c1`, the max activation was -18.8% [at 0.0016 µM, 100% = signal doubled over neutral wells].

Regarding `CCOc1ccc(CCNC(=O)COC(=O)c2nccnc2N)cc1OCC`, the max activation is 16.3% [at 0.42 µM, 100% = signal doubled over neutral wells].

For the molecule `C/C(Cl)=C\Cn1c(N2CCCC2)nc2c1c(=O)[nH]c(=O)n2C`, the max activation is -16.5% [at 0.0016 µM, 100% = signal doubled over neutral wells].

On to `COc1ccc(NC(=O)Cc2c(SC)c3ccccc3n2Cc2ccccc2)cc1`, for which the max activation is 28.7% [at 1.2 µM, 100% = signal doubled over neutral wells].

Turning to `CCCCC(=O)N(C)c1c(CC)nc2c(OCc3ccc(C(F)(F)F)cc3)cccn12`, the max activation is -15.2%.

`CCc1nc2c(OCc3ccccc3C(=O)OC)cccn2c1N(C)C(=O)c1ccncc1`: the max activation was -29.4%.

For the molecule `COCC(=O)N(C)C[C@H]1Oc2cc(Br)ccc2S(=O)(=O)N([C@H](C)CO)C[C@H]1C`, the max activation was -5.77% [at 0.046 µM, 100% = signal doubled over neutral wells].

Take `C[C@@H]1CN([C@@H](C)CO)C(=O)c2cccc(NC(=O)Nc3ccc(C(F)(F)F)cc3)c2O[C@H]1CN(C)Cc1ccc(Cl)c(Cl)c1`: the max activation was -26.5% [at 11 µM, 100% = signal doubled over neutral wells].

Turning to `C[C@@H]1CN([C@H](C)CO)C(=O)c2cc(C#CCc3ccccc3)cnc2O[C@H]1CN(C)C(=O)C1CCC1`, the max activation was 25.2% [at 0.015 µM, 100% = signal doubled over neutral wells].

Consider `C[C@H]1CN([C@@H](C)CO)C(=O)c2ccccc2-c2ccccc2CO[C@@H]1CN(C)Cc1ccc(Cl)c(Cl)c1`, for which the max activation was -38.4% [at 3.8 µM, 100% = signal doubled over neutral wells].

For `C[C@H]1CN([C@@H](C)CO)C(=O)c2ccccc2-c2ccccc2CO[C@@H]1CN(C)Cc1cccc(C(F)(F)F)c1`, the max activation was -39% [at 11 µM, 100% = signal doubled over neutral wells].

Regarding `C[C@H](CO)N1C[C@H](C)[C@@H](CN(C)C(=O)CC2CC2)Oc2cc(C#CC(C)(C)O)ccc2S1(=O)=O`, the max activation is 36.4% [at 0.046 µM, 100% = signal doubled over neutral wells].

As to `C[C@@H]1CN([C@H](C)CO)C(=O)c2cc(C#CCN(C)C)cnc2O[C@H]1CN(C)S(=O)(=O)c1cn(C)cn1`, the max activation was 31.4% [at 0.015 µM, 100% = signal doubled over neutral wells].

Take `C[C@@H]1CN([C@H](C)CO)S(=O)(=O)c2ccc(-c3ccc(C#N)cc3)cc2O[C@H]1CN(C)C`: the max activation is 15.6% [at 0.046 µM, 100% = signal doubled over neutral wells].

Regarding `COc1ccc(-c2nc3cccc(C)n3c2NCc2ccco2)cc1OC`, the max activation was -14.6% [at 1.2 µM, 100% = signal doubled over neutral wells].

For `CN(C)c1ccc(CC(=O)N2CCCCC2c2cc(C(=O)Nc3ccccc3Cl)no2)cc1` (stereo not given), the max activation was -48.9%.

Regarding `CCCc1c(C)c2ccc(OCC(C)=O)cc2oc1=O`, the max activation was -16.6% [at 0.005 µM, 100% = signal doubled over neutral wells].

For the molecule `CCOC(=O)N1CCN(S(=O)(=O)c2ccc3c4c(cccc24)C(=O)N3)CC1`, the max activation is 37.4% [at 0.42 µM, 100% = signal doubled over neutral wells].

With `C[C@H](CO)N1C[C@H](C)[C@@H](CN(C)C(=O)Cc2ccccn2)Oc2cc(C#C[C@@H](C)O)ccc2S1(=O)=O`, the max activation is -20.3% [at 0.135 µM, 100% = signal doubled over neutral wells].

Regarding `C[C@H]1CN([C@@H](C)CO)C(=O)c2cc(C#CCc3ccccc3)cnc2O[C@@H]1CN(C)C(=O)C1CC1`, the max activation was -42.9%.

Turning to `C[C@@H]1CN([C@H](C)CO)C(=O)Cc2cc(NC(=O)CCCN(C)C)ccc2O[C@H]1CN(C)Cc1ccc(-c2ccccc2)cc1`, the max activation was 19.8%.

Turning to `C[C@@H]1CN([C@@H](C)CO)C(=O)CCCn2nncc2CO[C@H]1CN(C)Cc1ccccc1`, the max activation is -19.1% [at 0.015 µM, 100% = signal doubled over neutral wells].

`O=C(Cn1cnc2c(OCc3ccccc3)ncnc21)NCc1ccccn1`: the max activation is 17.4% [at 0.135 µM, 100% = signal doubled over neutral wells].

Regarding `Cc1c(C)n(CCCN(C)C)c2ncnc(Nc3ccccc3)c12`, the max activation was -20.1% [at 11 µM, 100% = signal doubled over neutral wells].

With `Cc1ccc(F)cc1NC(=O)c1sc2ncn(CC(=O)N3CCN(c4ccccn4)CC3)c(=O)c2c1C`, the max activation was -38%.

With `Cc1ccc(/C=N/n2c(-c3cccnc3)n[nH]c2=S)s1`, the max activation was -11.8% [at 1.2 µM, 100% = signal doubled over neutral wells].

As to `COc1ccc(/C=N/n2c(-c3n[nH]c4c3CCC4)n[nH]c2=S)cc1OC`, the max activation is -27.2% [at 0.0016 µM, 100% = signal doubled over neutral wells].

With `S=c1[nH]nc(-c2ccccc2)n1/N=C/c1c[nH]c2ccccc12`, the max activation is 30.5% [at 0.005 µM, 100% = signal doubled over neutral wells].

Regarding `C=CCN=c1sc(C(=O)OC)cc(=O)n1CC=C`, the max activation is 27.6% [at 11 µM, 100% = signal doubled over neutral wells].

As for `Cc1ccc(F)cc1-c1nc(NC(C)C)nc2cc(-c3ccccc3)sc12`, the max activation is -27.5% [at 11 µM, 100% = signal doubled over neutral wells].

With `COc1ccc(CCNC(=O)CN2c3cccc4cccc(c34)S2(=O)=O)cc1OC`, the max activation was 39.7%.

As for `O=C(Nc1cccnc1)/C(N=Nc1cccnc1)=C(\O)c1ccccc1`, the max activation is -11.7% [at 0.42 µM, 100% = signal doubled over neutral wells].

The values are drawn from PubChem BioAssay AID977607 (Broad Institute, 2014).
